# Assay outcomes: PubChem BioAssay, several laboratories
# Sampled rows, rich in hits. Any-hit rate of the full collection: about 32%.
# CYP2C9 activ: increases human cytochrome P450 2C9 activity | P11712 | 96,000 compounds, 1.4% hits | activation factor at 5 µM | recombinant CYP2C9, luciferin-H conversion, luminescence; stronger effect = higher value; factor 1 = untreated enzyme, 0 = blocked | AID 1024;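 active = activation factor of 2 or more for CYP2C9 at a 5 µM dose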;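 note: 0 = sulfaphenazole-blocked wells and 1 = vehicle-only wells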
# Target sequence (P11712 whole entry, looked up): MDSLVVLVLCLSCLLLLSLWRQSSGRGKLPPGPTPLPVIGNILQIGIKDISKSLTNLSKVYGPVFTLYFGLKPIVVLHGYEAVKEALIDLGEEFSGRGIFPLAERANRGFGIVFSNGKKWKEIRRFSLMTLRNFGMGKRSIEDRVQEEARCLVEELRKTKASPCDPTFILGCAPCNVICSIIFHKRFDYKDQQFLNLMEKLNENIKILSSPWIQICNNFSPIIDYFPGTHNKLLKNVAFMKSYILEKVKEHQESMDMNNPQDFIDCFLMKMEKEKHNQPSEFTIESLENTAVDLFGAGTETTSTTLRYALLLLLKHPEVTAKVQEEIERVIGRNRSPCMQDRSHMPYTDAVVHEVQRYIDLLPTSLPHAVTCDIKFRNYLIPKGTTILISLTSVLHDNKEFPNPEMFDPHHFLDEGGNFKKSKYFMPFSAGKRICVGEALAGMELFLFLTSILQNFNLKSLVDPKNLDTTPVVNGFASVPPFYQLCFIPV
# PostGolgi ctrl: yeast control strain growth, post-Golgi counter-screen | 98,000 compounds, 5% hits | efflux-deficient yeast background strain, growth absorbance A615, 16 h | AID 738 | inhibition, % at 10 µM
# PostGolgi yeast: growth inhibition of a yeast mutant, post-Golgi transport screen. post-Golgi transport phenotypic cell assay. inhibition, % at 10 µM. 98,000 compounds, 0.9% hits. AID 739;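 note: yeast cells grown in 1536-well plates; yeast grown about 18 h at 30C before absorbance read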
# CYP2C9 inhib: human CYP2C9 inhibition. P11712. CYP2C9 Supersomes, luciferin-H conversion, luminescence. inhibition, % at 5 µM. 96,000 compounds, 20% hits;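 active = blocking of liver enzyme CYP2C9 beyond about 50% at 5 µM, limit read from the data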
# CYP2C19 activ: activators of human cytochrome P450 2C19; P33261; 96,000 tested, under 10 active; activation factor at 5 µM; AID 1025; recombinant CYP2C19, luciferin-H EGE luminescence; stronger effect = higher value; 0 = fully inhibited enzyme, 1 = untreated enzyme;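 active = activation factor of at least 2 at 5 µM in the primary screen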;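 note: 0 = wells with 2.5 mM tranylcypromine and 1 = vehicle-only wells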
# CYP2C19 inh: human CYP2C19 inhibition; P33261; CYP2C19 Supersomes, luciferin-H EGE luminescence, 30 min; inhibition, % at 5 µM; 96,000 compounds, 21% hits; AID 778;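 active = CYP2C19 inhibition above a set limit at 5 µM in the primary screen, cut at about 50% in these data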;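 note: plate controls were negative control wells for no effect and 2.5 mM tranylcypromine positive control for full effect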
# * marks the source's active call; other numbers are inactive results; nt = not tested or not shown. Cut-off read from the data, not from the text of the source, unless noted: active = inhibition above about 30%; inactive = the rest.
SMILES,CYP2C9 activ,PostGolgi ctrl,PostGolgi yeast,CYP2C9 inhib,CYP2C19 activ,CYP2C19 inh
CCCc1nc2oc3c(N4CCNCC4)ncnc3c2c2c1CCCC2,0.9,nt,nt,9,0.9,9
c1ccc(CCn2nnnc2CN2CCc3ccccc32)cc1,0.1,7,14,86*,0,98*
CCCN(CCC)CCCNC(=O)c1ccc2c(c1)N(CC)C(=O)c1ccccc1S2=O (stereo not given),0.9,2,0,10,1,-1
O=C(Nc1ccc2c(c1)OCCO2)C1CCN(S(=O)(=O)c2ccc3c(c2)OCCO3)CC1,1.7,3,-10,-73,0.8,16
CCOc1ccc(OCC(=O)c2c(O)c3ccccc3oc2=O)cc1,0.1,1,6,91*,1,-1
COc1ccc2[nH]c3c(N4CCC(O)(c5cccc(C(F)(F)F)c5)CC4)ncnc3c2c1,0.3,6,3,67*,0.6,40
CS(=O)(=O)N(CC(=O)Nc1ccc(CC#N)cc1)c1ccc(C23CC4CC(CC(C4)C2)C3)cc1,0.4,27,10,59*,0.9,11
CCOC(=O)/C=c1\s/c(=C\c2c(OC)ccc3ccccc23)c(=O)n1CC(=O)NCC1CCCO1 (stereo not given),0.6,19,-4,41,0.4,57*
O=c1oc2ccccc2n1CCc1ccccc1,1,19,7,2,0.1,86*
Cc1nc2ccccn2c1C(=O)NCc1cccnc1,0.9,6,4,9,0.5,49
O=C(CCCN1C(=O)c2ccccc2C1=O)N1CCc2ccccc2C1,0.9,10,6,13,0.5,50*
O=c1c(/C=N/O)coc2ccc3ccccc3c12,2*,-2,2,-96,1,0
Cc1cc(C(=O)NC2CCCc3ccccc32)c(C)o1 (stereo not given),0.3,-4,-6,70*,0.7,30
CN(CC(=O)NCc1cccs1)S(=O)(=O)c1cccc2nsnc12,1.2,3,4,-25,0.2,83*
CC(C)N(Cc1nc(-c2ccccc2)no1)C(=O)COc1ccccc1,0.4,12,0,64*,0.1,89*
Clc1ccc(-n2ncc3c(NCCN4CCOCC4)ncnc32)cc1,1,7,0,2,0.9,13
O=C1CCCCC1Sc1nnc(Cc2cccs2)n1CCc1ccccc1 (stereo not given),0.3,20,3,70*,0.3,68*
CN(Cc1ccccc1)C(=O)c1ccccc1NC(=O)c1ccccc1,0.9,-1,-4,14,0.6,45
COc1ccc2c(c1)c(C(O)CN1CCN(Cc3ccc4c(c3)OCO4)CC1)c(C)n2C (stereo not given),0.9,2,29,14,0.9,11
Cc1cc2c(c(=O)o1)C(CC(C)C)C(C#N)=C(N)O2 (stereo not given),0.4,-4,0,63*,0.8,24
COc1cc(-c2nnc(SCc3cccnc3)n2C)cc(OC)c1O,0.9,7,-11,15,0.7,30
COCC(O)CSc1nc(C)[nH]c1[N+](=O)[O-] (stereo not given),1.2,12,-1,-19,1.1,-10
Cc1cc(NC(=O)CSc2nc3ccccc3c(=O)n2-c2ccccc2)no1,0.7,18,0,30,0.9,9
COc1ccc(-c2noc(CSc3nc4sc(C)c(C)c4c(=O)n3-c3ccccc3)n2)cc1OC,0.7,2,5,27,1,-2
O=C(Nc1ccc(Oc2ccccc2)cc1)C1CCCN(c2ncccn2)C1 (stereo not given),0.9,-9,-10,10,0.9,13
NNC(=O)Cn1c(SCc2ccccc2)nc2ccccc21,0.6,-1,8,37,0,96*
